# The sample as a whole holds a higher share of hits than the screen did.
# TDP1 cell noCPT: qHTS for Inhibitors of human tyrosyl-DNA phosphodiesterase 1 (TDP1): qHTS in cells in absence of CPT; 420,000 compounds, 15% hits; Potency, µM (series often up to 46.2 µM), for the others: at the top dose activity change, negative = growth inhibition, hits mostly inhibitors; AID 686978, 2013; DT40 Tdp1-/- hTDP1 cells, no CPT, ATP luminescence, 48 h; further: potency means the concentration at half of the fitted maximal effect; nearly all actives have a fitted effect of over 55% in size
#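 Compound effects on proliferation are scored in DT40 Tdp1-/-;hTDP1 cells in the absence of CPT. ATP levels (CellTiter-Glo luminescence) are recorded after a ≥48 hr, 37 °C incubation.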
# HT1080-NT tox: kills 2HG-producing HT-1080-NT fibrosarcoma cells; AID 686970; Potency, µM (series often up to 46.1 µM), for inactives: at the highest dose activity, negative = less viability, usual class: cytotoxic; HT-1080-NT fibrosarcoma viability, CellTiter-Glo ATP luminescence, 48 h; 360,000 compounds, 1.6% hits;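 further: NT is the 2HG producing partner of a matched IDH1 knockdown line; potency means the concentration at half of the fitted maximal effect; 0% = DMSO-treated cells and -100% = media-only wells without cells; nearly all actives have a fitted effect of over 55% in size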
#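 750 cells/well, RPMI + 5% FBS; 2 h settle, compound pin-transfer, 48 h at 37 degrees C. CellTiter-Glo 10 min RT, luminescence. Normalized to DMSO and media-only wells.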
# DT40 TDP1 CPT: growth inhibition of DT40 Tdp1-/-;hTDP1 cells with camptothecin (screen for TDP1 inhibitors) | chicken DT40 Tdp1-/-;hTDP1 cells + 20 nM CPT, ATP luminescence, 48 h | Potency, µM (doses to about 46.2 µM), inactives show top-dose activity change, negative = growth inhibition, actives largely listed as inhibitors | 420,000 compounds, 12% hits | AID 686979; further: potency means the concentration at half of the fitted maximal effect; nearly all actives have a fitted effect of over 55% in size
#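 Cell growth measured by CellTiter-Glo luminescence after a minimum 48 h, 37 C compound exposure with 20 nM CPT in Tdp1-knockout DT40 cells stably expressing hTDP1, seeded 400/well; qHTS titration format.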
# HT1080 IDH1KD tx: toxicity to HT-1080 IDH1 knockdown cells (counter line); HT-1080 IDH1 knockdown viability, ATP luminescence, 48 h; Potency, µM (highest dose often 46.1 µM), for the others: top-dose activity, negative = toxicity, most hits filed as cytotoxic; 360,000 compounds, 2% hits; AID 686971;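 further: potency means the concentration at half of the fitted maximal effect; 0% = DMSO wells and -100% = cell-free medium wells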
#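 After a 2 h attachment period, IDH1KD HT-1080 cells took pin-transferred compound for 48 h at 37 °C; ATP-based luminescence after 10 min room-temperature reagent incubation reported viability.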
# IL1B secr inh: blocks inflammasome-driven IL-1 beta release | activity change, % at 57.5 µM | 360,000 compounds, 4.7% hits | THP-1 LPS/ATP IL-1B secretion, AlphaLISA, 16 h; stronger effect = lower value | AID 743279; in the data active means activity change below about -50%; inconclusive means mostly about -30% to -49%
#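 Secreted IL-1B measured by AlphaLISA bead assay after 16 h compound exposure of THP-1 cells; compounds (final up to 57.5 uM) added 1 h before LPS (250 ng/mL) and ATP (1.25 mM) stimulation; lower signal means less secretion.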
# ALOX12 inh: blocks human arachidonate 12S-lipoxygenase | AID 1671190 | P18054 | purified 12hLO, xylenol orange hydroperoxide absorbance | 580,000 compounds, 1.1% hits | Potency, µM (top dose mostly 108 µM), for the others: at the top dose activity change, negative = inhibition, usual class: inhibitors; further: potency means the concentration at half of the fitted maximal effect
# Target sequence (P18054 whole entry, looked up): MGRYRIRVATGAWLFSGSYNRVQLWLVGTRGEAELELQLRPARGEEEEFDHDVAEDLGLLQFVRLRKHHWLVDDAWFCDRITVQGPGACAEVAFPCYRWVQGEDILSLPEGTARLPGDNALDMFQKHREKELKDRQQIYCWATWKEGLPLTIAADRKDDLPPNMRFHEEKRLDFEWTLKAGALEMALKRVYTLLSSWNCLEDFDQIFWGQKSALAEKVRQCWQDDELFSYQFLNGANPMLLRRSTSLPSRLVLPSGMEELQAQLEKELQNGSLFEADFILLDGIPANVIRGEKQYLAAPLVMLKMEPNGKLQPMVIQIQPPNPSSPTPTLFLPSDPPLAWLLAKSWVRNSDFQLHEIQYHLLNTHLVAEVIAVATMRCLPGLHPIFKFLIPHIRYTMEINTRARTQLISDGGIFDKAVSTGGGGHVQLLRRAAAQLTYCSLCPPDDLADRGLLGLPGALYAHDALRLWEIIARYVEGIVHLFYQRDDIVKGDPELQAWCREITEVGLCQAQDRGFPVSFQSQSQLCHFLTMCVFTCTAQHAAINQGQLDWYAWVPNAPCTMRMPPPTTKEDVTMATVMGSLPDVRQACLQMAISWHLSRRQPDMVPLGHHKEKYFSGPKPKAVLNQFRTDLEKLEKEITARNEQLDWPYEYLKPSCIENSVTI
#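 Purified human 12hLO (150 nM final) in 25 mM Hepes, 0.01% Triton X-100, pH 7.0 was preincubated 15 min at room temperature with compound. Then 40 uM arachidonic acid was added, 30 min. Hydroperoxide was read by Fe-XO absorbance ratio 573/405 nm.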
# * marks the source's active call; other numbers are inactive results; i = inactive; ? = inconclusive; · = no result shown; [ ] = dose if it differs, or a comment. Unless noted, the call rests on the fitted dose curve; in most records, active means well fitted curve in the direction sought with a large enough effect; inconclusive means small, poorly fitted or top-dose-only effect, or another doubt; inactive means no such curve, though single readings can be large; an effect the other way counts as inactive or inconclusive. Unless noted, on the % scale 0 is the no-effect control and ±100 the full control effect.
SMILES,TDP1 cell noCPT,HT1080-NT tox,DT40 TDP1 CPT,HT1080 IDH1KD tx,IL1B secr inh,ALOX12 inh
O=C1CN(S(=O)(=O)Cc2ccccc2)C[C@H]2[C@H](c3ccc(Br)cc3)[C@H](CO)N12,·,·,·,·,·,-21%
COCCNC(=O)C1(C)CCCN(Cc2ccc(Cl)c(Cl)c2)C1 (stereo unspecified),16µM*,24%,21µM*,7%,14,·
Cc1ccc2c(c1C)OC(=O)CC2c1ccccc1 (stereo unspecified),11%,11%,23%,12%,17,-1%
O=C(/C=C/c1ccco1)N1CCc2ccccc21,?,?,?,?,-27,?
COC(=O)COc1ccc(-c2nnc(Nc3ccc(OC)cc3)c3ccccc23)cc1,·,·,·,·,·,-2%
CCc1cccc(NC(=O)Cn2c(=O)ccc3cc(S(=O)(=O)N4CCC(C)CC4)ccc32)c1,16µM*,·,18µM*,·,·,-14%
COc1cc(/C=C2/SC(=S)N(CCC(=O)Nc3ccc(C(=O)O)cc3)C2=O)cc(OC)c1OC,13%,-7%,9%,-2%,?,?
Cc1cccc(N2CCN(C(=O)CCn3c(=S)[nH]c4cc5c(cc4c3=O)OCO5)CC2C)c1 (stereo unspecified),23µM*,-8%,16µM*,1%,0,2%
Cc1cc(NCCCn2ccnc2)n2nc(C)c(-c3ccccc3)c2n1,-22%,?,?,?,-22,2%
Cc1ccc(N=C2C=CC(C)(C(Cl)(Cl)Cl)C=C2)cc1C (stereo unspecified),·,·,·,·,·,-8%
COC(=O)c1sccc1NC(=O)CN(C)NS(=O)(=O)c1ccc(Cl)cc1,18µM*,?,?,-24%,-10,?
CC(Nc1nc(-c2ccc(F)cc2)cs1)c1nc2cc(Cl)c(N3CCCCC3)cc2n1CCOCCO (stereo unspecified),21µM*,?,16µM*,?,-75*,-11%
CCn1cc(CNC(=O)c2cc(-c3ccc(C)cc3)nc3ccc(Br)cc23)c(C)n1,13µM*,·,6.5µM*,·,·,-23%
COCCN1CCC(CN(Cc2ccncc2)C(=O)c2scnc2C)CC1,·,·,·,·,·,24%
CCc1cc(C(=O)Nc2ccc(OC)nc2)sc1C,-17%,4%,3%,10%,0,?
COc1ccc(NC(=O)CSCC(=O)N(C)CC(=O)Nc2ccc(Cl)c(C(F)(F)F)c2)cc1,?,?,?,-28%,-7,-2%
O=C1CC(C(=O)N2CCc3c(Cl)cccc3C2)CN1Cc1cccnc1 (stereo unspecified),·,·,·,·,·,8%
CC1CCCCN1C(=O)c1cnn2c1NC(=C1CC1)C=C2C(F)F (stereo unspecified),?,7%,10%,1%,·,·
Cc1ccc(/C=C/c2ccc(=O)n(Cc3ccc(F)cc3)n2)cc1,?,-22%,?,?,0,?
Cc1ccc(S(=O)(=O)NCCc2nnc3ccc(SCc4ccc(F)cc4)nn23)cc1,18µM*,·,16µM*,·,·,-32%
C#CCOC(=O)Nc1ccc(OCC(F)(F)F)nc1,7.3µM*,-12%,9.2µM*,-6%,-1,0%
CCN(CC)C(=O)OCc1c(-c2ccccc2)ncc2ccccc12,23µM*,-1%,?,10%,-26,-20%
CCOc1ccc(NC(=O)CCn2cnc3onc(-c4ccc(F)cc4)c3c2=O)cc1,-20%,·,-18%,·,·,?
Cc1ccc(NC(=O)c2cnn3c2NC(=C2CC2)C=C3C(F)F)cc1C,?,·,-1%,·,·,·
Nc1ccc2[nH]ncc2c1,21µM*,25%,18µM*,0%,9,1%
COc1cc2c(NC3CCN(C)CC3)nc(N3CCCCC3)nc2cc1OCCCN(C)C,10µM*,·,4µM*,·,·,·

# Screening results: PubChem BioAssay, National Center for Advancing Translational Sciences (NCATS)
